Where “and” joins values, the source holds several entries; their conditions need not be identical. Equal entries are not always repeated. Results filed as inconclusive are left out. A call without a number means that no potency is given here. Calls of active or inactive are those of the source. The call rests on the fitted dose curve; in most records, active means well fitted inhibition curve with a large enough effect in the repeat runs; inconclusive means weak or mixed curves; inactive means no such curve, though single readings can be large or run the other way.
Potency means the concentration at half of the fitted maximal effect.

The test can be described thus: qHTS assay to identify small molecule antagonists of the thyroid receptor (TR) signaling pathway (AID 743065). Further: nearly all actives have a fitted effect of over 55% in size. Conditions: GH3.TRE-Luc, T3-stimulated luciferase inhibition, 23.5 h; series mostly up to 70.3 µM. The source says:
U.S. Tox21 Program National Center for Advancing Translational Sciences [NCATS] NIH Chemical Genomics Center [NCGC] U.S. Environmental Protection Agency [EPA] National Institutes of Environmental Health Sciences [NIEHS] National Toxicology Program [NTP] U.S. Food and Drug Administration [FDA] Tox21 Assay Overview: Thyroid receptor (TR), a nuclear hormone receptor, plays an important role in development, proliferation, differentiation, metabolism, brain function, and cardiovascular system. […] To profile the Tox21 10K compound library in TR signaling, a cell-based GH3-TRE-Luc assay (GH3.TRE-Luc cell line, developed by the laboratory of Dr. Albertinka J. Murk, Wageningen University) was used to measure the inhibition of TR. GH3 (rat pituitary tumor) cells stably expressing a TR activity sensor consisting of two TR response elements and a luciferase reporter gene.
Tox21 Assay Protocol Summary: GH3.TRE-Luc cells were dispensed at 1500 cells/4 uL/well into 1536-well white solid bottom plates using a Multidrop Combi dispenser (Thermo Fisher Scientific Inc., Waltham, MA). After the assay plates were incubated at 37 C for 4 hours, 23 nL of library compound or DMSO controls was transferred to the assay plates by a pintool station (Kalypsys, San Diego, CA), followed by addition of 1 ul of T3 (1 nM, final concentration in the wells) to stimulate TR transactivation. The assay plates were incubated at 37 C for 23.5 h, and then 1 uL of CellTiter-Fluor reagent (Promega, Madision, WI) of measuring cytotoxicity was added to each well using a Bioraptr Flying Reagent Dispenser (FRD) workstation (Beckman Coulter, Indianapolis, IN, USA). The plates were incubated at 37 C and 5% CO2 for additional 30 min, and fluorescence intensity was measured by a ViewLux plate reader (PerkinElmer, Shelton, CT). For measuring luciferase reporter gene activity, 4 uL of ONE-Glo Luciferase Assay reagent (Promega) was added to each well using a Bioraptr FRD (Beckman Coulter), followed by 30 min incubation at room temperature. The luminescence intensity of plates was recorded by a ViewLux plate reader (PerkinElmer, Shelton, CT).
A general note: qHTS replaces the single test concentration by a dilution series.
For the molecule `C=CCOC(Cn1ccnc1)c1ccc(Cl)cc1Cl` (centres undefined), the Potency is 23.7 µM (active) and 61.3 µM (active) and 30.6 µM (active).

With `Nc1ccc(-c2ccc(N)c(Cl)c2)cc1Cl`, the Potency is 27.4 µM (active) and 10.1 µM (active) and 17.2 µM (active).

Take `CCCC[n+]1cccc(C)c1`: the Potency entry is “inactive”.

With `CCCCCC[n+]1ccccc1`, the Potency entry is “inactive”.

Turning to `Nc1ccc(Cl)cc1`, the Potency entry was “inactive”.

For `Nc1ccc(-c2ccc(N)cc2)cc1`, the Potency result was “inactive”.

Regarding `COc1ccccc1N`, the Potency entry is “inactive”.

With `COP(=O)(OC)C(O)C(Cl)(Cl)Cl` (centres undefined), the Potency entry was “inactive”.

Take `CC[N+]1(C)CCCC1`: the Potency result was “inactive”.

Turning to `O=[N+]([O-])c1ccccc1O`, the Potency result was “inactive”.

With `N#CS`, the Potency result is “inactive”.

`O=C(O)c1nc(Cl)ccc1Cl`: the Potency result was “inactive”.

On to `CC(Cl)(Cl)C(=O)O`, for which the Potency result is “inactive”.

Take `O=C(O)CC(O)(CC(=O)O)C(=O)O`: the Potency entry was “inactive”.

On to `CCCCCCCCn1cc[n+](C)c1`, for which the Potency was 27.3 µM (active) and 54.9 µM (active).

Consider `O=C(O)CCl`, for which the Potency result is “inactive”.

In the case of `CC[N+](CC)(CC)CC`, the Potency result is “inactive”.

Take `CCC(=O)C(CC(C)N(C)C)(c1ccccc1)c1ccccc1` (centres undefined): the Potency was 27.4 µM (active) and 30.4 µM (active) and 41.5 µM (active).

As for `CCCC[n+]1ccccc1`, the Potency result is “inactive”.

Consider `CCCC[N+]1(C)CCCC1`, for which the Potency entry was “inactive”.

Consider `CCOP(=S)(OCC)Oc1ccc2c(C)c(Cl)c(=O)oc2c1`, for which the Potency result was “inactive”.

As to `Cc1cc(Cl)ccc1N`, the Potency result is “inactive”.

With `COP(=O)(OC)OC=C(Cl)Cl`, the Potency result was “inactive”.

For the molecule `CC(=O)[O][Hg][c]1ccccc1`, the Potency is 422 nM (active) and 215 nM (active) and 217 nM (active).

On to `CCCCn1cc[n+](C)c1`, for which the Potency entry is “inactive”.

For `CCC[N+]1(C)CCCCC1`, the Potency result was “inactive”.

On to `C[C@]12CCC(=O)C=C1CC[C@@H]1[C@@H]2CC[C@]2(C)C(=O)CC[C@@H]12`, for which the Potency is 60.1 µM (active).

`CCCCCCn1cc[n+](C)c1`: the Potency result was “inactive”.

As for `COc1ccc(N)cc1`, the Potency result was “inactive”.

For the molecule `Cc1cc(-c2ccc(N)c(C)c2)ccc1N`, the Potency entry was “inactive”.

As for `CCCCCCCCCCCCCC[P+](CCCCCC)(CCCCCC)CCCCCC`, the Potency is 3.87 µM (active) and 4.36 µM (active) and 2.43 µM (active).

As to `CCCC[N+]1(C)CCCCC1`, the Potency entry is “inactive”.

As for `CCNc1nc(Cl)nc(NCC)n1`, the Potency result was “inactive”.

With `CCCCn1cc[n+](C)c1C`, the Potency entry is “inactive”.

`O=C(O)C(Cl)(Cl)Cl`: the Potency result is “inactive”.

`OCCOc1ccccc1`: the Potency entry was “inactive”.

Consider `C1CCC(NC2CCCCC2)CC1`, for which the Potency result was “inactive”.

For the molecule `Cc1cc(Cl)ccc1OCC(=O)O`, the Potency entry was “inactive”.

As to `O=C(O)C(Cl)Cl`, the Potency result was “inactive”.

(Values after PubChem BioAssay (Tox21).)
